Source: PubChem BioAssay (National Center for Advancing Translational Sciences (NCATS))
KB-V1 cytotox: KB-V1 MDR subline cytotoxicity. 400,000 compounds, 3.4% hits. KB-V1 MDR cells viability, CellTiter-Glo, 72 h. AID 1347076. Potency, µM (titrated, usually from 46.1 µM), actives largely listed as cytotoxic; note: % is set by controls: 0 for no effect and ±100 for the full control effect; nearly all actives have a fitted effect of over 60% in size
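Drug-selected KB-V1 cells, grown in DMEM lacking phenol red with 10% FBS, receive compound titrations; after three days at 37 degrees C, surviving cell ATP is quantified by CellTiter-Glo luminescence and responses normalized and curve-fitted.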
HepG2 viability: kills HepG2 cells in TGF-b inhibitor counter-screen; HepG2 CAGA-GFP viability, ATP luminescence, 18 h; Potency, µM (doses to about 46.1 µM), for the others: at the highest dose activity change, negative = cytotoxicity, usual class: cytotoxic; 410,000 compounds, 0.76% hits; AID 588856
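CellTiter-Glo luminescence gave cytotoxicity after 18 hours at 37 degrees C. The cells were HepG2 CAGA-GFP in 1% FBS DMEM, stimulated with 500 pg/mL TGF-beta after compound addition. %Activity was normalised to no-cell wells (complete cell-killing) and DMSO (no toxicity), and curves were fitted and classified.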
KB-3-1 tox: KB-3-1 parental cell cytotoxicity; 400,000 compounds, 1.4% hits; KB-3-1 viability, CellTiter-Glo ATP luminescence, 72 h; AID 1347075; Potency, µM (doses to about 46.1 µM), most hits filed as cytotoxic; note: % is set by controls: 0 for no effect and ±100 for the full control effect; nearly all actives have a fitted effect of over 60% in size
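Multi-concentration cytotoxicity screen in KB-3-1 cells grown in DMEM lacking phenol red with 10% FBS. After 72 h at 37 °C with compound, ATP-dependent luminescence was recorded.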
S2 tox: reduces viability in counter-screen for ATXN expression inhibitors. S2 cells (HEK-293 line with an ATXN2-luciferase reporter) viability, CellTiter-Fluor protease fluorescence, 24 h. Potency, µM (highest dose often 56.7 µM), actives largely listed as cytotoxic. 400,000 compounds, 0.49% hits. AID 651635; note: nearly all actives have a fitted effect of over 40% in size
ATXN2 expr inh: ATXN2 expression inhibition | AID 1745845 | Potency, µM (doses to about 57 µM), without a hit: at the top dose activity change, negative = inhibition, usual class: inhibitors | 360,000 compounds, 0.72% hits | HEK-293 ATXN2-luciferase reporter, luminescence, 24 h; note: % is set by controls: 0 for no effect and ±100 for the full control effect; nearly all actives have a fitted effect of over 55% in size
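qHTS (up to 57 uM final) was run with 24 h compound exposure of reporter cells at 37 °C. Each well was multiplexed: SteadyGlo luminescence measured ATXN2-luciferase expression after a fluorogenic Gly-Phe-AFC viability readout (25 uM final).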
TGFb inhibitor: inhibitors of TGF-b signaling; HepG2 CAGA-GFP TGF-b/SMAD3 reporter, GFP fluorescence, 18 h; TGF-beta stimulated, 500 pg/mL final; Potency, µM (top dose mostly 46.1 µM), for inactives: at the top dose activity, negative = inhibition, usual class: inhibitors; 410,000 compounds, 1.2% hits; note: % is set by controls: 0 for no effect and ±100 for the full control effect; nearly all actives have a fitted effect of over 65% in size
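Using HEPG2 CAGA-GFP reporter cells at 1000 cells/well, we pinned test compounds, stimulated with recombinant TGF-beta (500 pg/mL final) and measured total well GFP after 18 h.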
* marks the source's active call; other numbers are inactive results; i = inactive; ? = inconclusive; nt = no result given. Shown are actives, neighbours in structure and some others; about 5.9% of the full set was active somewhere. Calls come from the whole dose curve; as a rule, active = well fitted curve in the direction sought with a large enough effect; inconclusive = small, poorly fitted or top-dose-only effect, or another doubt; inactive = no such curve, though single readings can be large; an effect the other way counts as inactive or inconclusive. Potency is the fitted concentration of half-maximal effect.

SMILES | KB-V1 cytotox | HepG2 viability | KB-3-1 tox | S2 tox | ATXN2 expr inh | TGFb inhibitor
CCC(C)n1c(SCc2ccccc2)nc2ccsc2c1=O (centres undefined) | 10µM* | -8% | ? | i | -14% | ?
CCCCCCCN(CCCCCCC)c1ccc(/C=C/c2ccnc3ccccc23)cc1 | ? | -4% | i | nt | nt | -4%
CCCCCC1(C(=O)OCC)CC(CSC(=N)N)OC1=O (centres undefined) | i | -73% | ? | i | 0% | 13µM*
O=C(Nc1cc(S(=O)(=O)N2CCOCC2)ccc1N1CCOCC1)c1cccc(S(=O)(=O)N2CCCCC2)c1 | i | -48% | i | i | -18% | ?
COCCN1C(=O)/C(=C/c2ccc(OCc3ccc(C(=O)O)cc3)c(OC)c2)SC1=Nc1ccccc1 | 21µM* | -21% | i | i | -1% | 9%
COc1ccc(C(=O)NCC2Cc3cc(C)cc(-c4nc5ccccc5s4)c3O2)c(OC)c1OC (centres undefined) | nt | nt | nt | i | nt | nt
Cc1cc(C)c2c(n1)NCCC2 | i | -5% | i | nt | nt | ?
C#CCOCCOCCOCCNc1nc(N2CCN(C(=O)CCCCCCCCCCNC(=O)[C@H](CCCCN)n3cc(CCO)nn3)CC2)nc(N2CCN(C(=O)CCCCCCCCCCNC(=O)[C@H](CCCCN)n3cc(C[C@@H](C)CC)nn3)CC2)n1 | i | -75% | i | ? | -24% | ?
Cc1cc(C(=O)COc2ccccc2C(N)=O)c(C)n1C | ? | -9% | i | i | 8% | -2%
CCN1C(=O)C(Cc2nc3ccccc3c(=O)n2-c2ccccc2)c2ccccc21 (centres undefined) | 4.1µM* | -12% | i | i | 5% | -2%
C[C@H]1O[C@H](O[C@H]2[C@H](O)[C@@H](O)[C@@H](O[C@H]3[C@H](O)[C@@H](O)C(O)O[C@H]3CO)O[C@H]2CO)[C@H](O)[C@@H](O)[C@H]1N[C@H]1C=C(CO)[C@@H](O)[C@H](O)[C@@H]1O (some centres undefined) | nt | nt | nt | nt | 13% | nt
Cc1ccc(-n2cc(S(=O)(=O)c3ccc(C)cc3)[nH]c2=O)cc1 | i | 3.2µM* | i | i | -11% | ?
CCN(CC)C(=O)Oc1ccc2c(=O)c(-c3ccc(OC)cc3)c(C)oc2c1 | 9.2µM* | -27% | i | ? | -26% | -23%
Cc1cc(C2=NNC(=NC3CC3)SC2)c(C)n1-c1ccccc1 | i | -34% | i | i | nt | ?
Cc1ccc(C)c(CSc2nnc([C@@H](N)C(C)C)o2)c1 | 15µM* | -25% | i | i | 2% | 0%
CN=C(Nc1ccc2c(c1)OCO2)SC1CC(=O)N(c2ccccc2)C1=O (centres undefined) | 18µM* | -1% | i | i | -3% | 18%
COC(=O)Nc1cccn(Cc2c(Cl)cccc2Cl)c1=O | i | -14% | i | i | 1% | 0%
CC(O)(CS(=O)(=O)Cc1ccccc1)C(=O)Nc1cccc(C(F)(F)F)c1 (centres undefined) | 15µM* | -15% | i | i | -12% | 11%
CCOc1ccccc1NS(=O)(=O)c1ccc2c(c1)CC(C)N2C(=O)C1CCC1 (centres undefined) | ? | -24% | ? | i | ? | ?
O=c1c2cc(N3CCOCC3)ccc2[nH]c(=S)n1Cc1ccc(Cl)cc1 | 21µM* | 1% | i | i | 47% | 0%
CCCNC(=O)N1CCCN(S(=O)(=O)c2ccc3c(ccn3CC)c2)CC1 | ? | 0% | i | i | 4% | 1%
CCN(CC)CCC(c1ccc(N(C)C)cc1)c1c(OC)cc(OC)c2ccc(=O)oc12 (centres undefined) | i | -2% | i | 10µM* | 3% | -4%
CCN1C(=O)C(CC(=O)Nc2ccc(OC)cc2)N(CCc2ccccc2)C1=S (centres undefined) | 21µM* | 5% | ? | i | -15% | -3%
O=[N+]([O-])c1cc(C(F)(F)F)ccc1NCCNC(=S)Nc1ccc(Cl)cc1 | ? | 10µM* | i | ? | ? | 5µM*
CCN1CCCC1CNC(=O)c1ccc(Sc2ccccc2Cl)c([N+](=O)[O-])c1 (centres undefined) | i | -21% | i | i | 7% | 3%
CCOC(=O)Oc1ccc(CCNC(=O)[C@H](CCSC)NC(C)=O)cc1OC(=O)OCC | nt | nt | nt | i | 12% | nt
CCCN(Cc1cc2cccc(C)c2[nH]c1=O)C(=O)c1cccc(OC)c1 | ? | -4% | i | i | 1% | -20%
